Screens as filed in PubChem.
mHTT-CaM PPI inh = disrupts binding of mutant huntingtin to calmodulin; AlphaScreen His-mHTT/GST-CaM binding, luminescence; inhibition, % at 15 µM; 190,000 tested, 3.6% active; AID 1671202;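 also: 0% = both proteins with DMSO and 100% = one protein alone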
Pf apPOL inh = Pf-apPOL DNA polymerase inhibition | Recombinant Pf-apPOL, molecular beacon fluorescence, 1.5 h | inhibition, % at 10 µM | 210,000 tested, 0.25% active
* hit, by the source's call; i = inactive; x = not tested or not shown. The sample as a whole holds a higher share of hits than the screen did. Rule as the data show it: active = inhibition above about 50%; inactive = the rest.

SMILES | mHTT-CaM PPI inh | Pf apPOL inh
Cc1nc2cc(N=Cc3ccc(Br)cc3)ccc2n1C | 5 | 53*
O=C(CSc1ccncc1)N1CCCn2nc(-c3cccs3)cc2C1 | 6 | -2
CCCC1CCC2(CC1)CC[C@H]2OC(=O)Nc1cccc(Cl)c1 (some centres undefined) | -61 | -4
O=C(Cn1c(=O)oc2ccccc21)Nc1nnc(-c2ccco2)o1 | 23 | -6
O=c1cc(O)c2sc(Nc3ccc(F)cc3)nc2[nH]1 | 20 | 4
COc1ccc(C2=CC(c3sccc3C)n3ncnc3N2)cc1 (centres undefined) | 16 | -17
C=CCc1c(C)c(C#N)c2nc3ccccc3n2c1NCCCN(CC)CC | -6 | -74
Cc1cc(C)c(S(=O)(=O)N2CCCC(C)(C(=O)NCc3ccc(F)cc3)C2)cc1C (centres undefined) | 61* | 0
COc1ccc(C2Oc3ccccc3C3CC(c4cccs4)=NN32)cc1O (centres undefined) | 52* | 10
O=C(CCCC(=O)N/N=C/c1ccc([N+](=O)[O-])o1)N/N=C/c1ccc([N+](=O)[O-])o1 | i | x
Cc1cc(C2CCCN2C(=O)c2c(Cl)cnn2C)no1 (centres undefined) | -7 | -10
O=C1Nc2cc(C(=O)N3CCN(c4ccc(Cl)cc4)CC3)ccc2N2CCCCC12 (centres undefined) | 27 | 2
Cc1cccc(NC(c2ccc(O)cc2)c2ccc3ccc(C)nc3c2O)n1 (centres undefined) | 97* | -6
COc1cccc(N2C(=O)NC3CC2(C)Oc2ccc(Cl)cc23)c1 (centres undefined) | 31 | 15
O=C(Nc1cccc(F)c1)c1ccc(Cn2cncn2)cc1 | -3 | -5
O=C(CN1CCC2(CC1)N=C(c1cccc(F)c1)C(=O)N2)Nc1ccccc1F | -1 | 9
COc1ccccc1NC(=O)c1c(NCc2ccccn2)sc2c1CCC(C)C2 (centres undefined) | 46 | -16
COc1ccc(C(=O)N2CCc3c(nc(-c4ccccc4)[nH]c3=O)C2)c(OC)n1 | 0 | -4
COc1cc([N+](=O)[O-])ccc1N1C(=O)CC(N2CCc3ccccc3C2)C1=O (centres undefined) | 41 | -11
CCOc1ccc(-c2c(C#N)c(N)nc(SCC(=O)c3ccc(OC)cc3)c2C#N)cc1 | -1 | -23
COc1ccc(C2Oc3ccc(Cl)cc3C3CC(c4ccco4)=NN32)cc1OC (centres undefined) | 60* | -20
O=C1c2[nH]nc(-c3ccc(Cl)cc3)c2C(c2ccc([N+](=O)[O-])cc2)N1c1ccccn1 (centres undefined) | 89* | -1
CN(C)S(=O)(=O)Oc1ccc(-c2noc(-c3ccc(Oc4cc(Cl)cc(Cl)c4)o3)n2)cc1 | x | 59*
COc1cc(/C=C2/SC(=Nc3ccccc3)NC2=O)ccc1OCC#N | 54* | -16
Cn1c(=O)c2c(ncn2CC(=O)N/N=C/c2ccco2)n(C)c1=O | i | x
SMILES | mHTT-CaM PPI inh | Pf apPOL inh
CCc1ccccc1NC(=O)C1CC(=O)N(CCc2c[nH]c3ccc(F)cc23)C1 (centres undefined) | 6 | -3
Cc1ccc2nc(C(=O)Nc3ccc(Cl)cc3)cc(N3CCOCC3)c2c1 | -2 | 4
O=C1C=CC(=O)C(C2=C3C(=O)N(CCc4c[nH]c5ccccc45)CC(=O)N3CCC2)=C1 | 63* | -3
CCN(C)c1nc(-c2cccc(F)c2)c2c(N)n(-c3cccc(F)c3)nc2n1 | 57* | 2
COc1cccc(Nc2ncc3c(n2)CCN(Cc2ccccc2F)C3)c1 | 23 | -4
Clc1ccc(CN2CCc3nc(N4CCN(c5ncccn5)CC4)ncc3C2)cc1 | 100* | -2
COCCN=C1Nc2ccccc2NC12CCCN(S(=O)(=O)c1cccc(Cl)c1)C2 (centres undefined) | 26 | -6
O=C(O)c1cccc2c1NC(c1ccc(Br)cc1)C1CC=CC21 (centres undefined) | 66* | -2
CCn1ccc2sc(C)c(C(=O)N3CCN(c4ccccc4F)CC3)c2c1=O | 41 | -4
CCC(C)NC(=O)C1CC(c2ccc(F)c(C)c2)CN(C(=O)c2ccccc2)C1 (centres undefined) | 96* | 2
O=[N+]([O-])c1ccc(Nc2ccc(F)cc2)cc1 | x | -2
Cc1ccc(CN2C(=O)C(=O)c3cc(Cl)ccc32)cc1 | 62* | -7
CCc1ccccc1NC(=O)c1cc(S(=O)(=O)NC2CCCCC2C)ccc1F (centres undefined) | 4 | 4
OC(COC12CC3CC(CC(C3)C1)C2)CN1CCN(c2ccccc2)CC1 (centres undefined) | 12 | 6
COc1ccc(NC(=O)c2cccc(N3CCNC(c4ccccc4)C3)n2)c(OC)c1 (centres undefined) | 70* | -8
COCCn1cc2c3c(cccc31)CN(C(=O)c1cccc(Cl)c1)CC2 | 65* | -3
Cc1cc(NC(c2cccc([N+](=O)[O-])c2)c2ccc3cccnc3c2O)no1 (centres undefined) | 100* | 1
CNC(=O)c1cc(NC(=O)C2CCC2)cc2nc(C)ccc12 | 5 | 10
O=C(Cc1ccc(F)cc1)N1CCc2[nH]cnc2C1c1ccncc1 (centres undefined) | 8 | 0
Cc1ccc(N2C(=O)C3N=NN(c4ccccc4)C3C2=O)cc1F (centres undefined) | -8 | 0
COc1ccc(C2CC(c3cccc(Br)c3)Nc3ncnn32)cc1OC (centres undefined) | 39 | 1
CCCC(C)C(=O)Nc1ccc(I)cc1 (centres undefined) | -14 | 1
Cc1ccc(C(=O)N/C(=C/c2ccco2)C(=O)NCCc2ccccn2)cc1C | 11 | -3
c1ccc(-c2n[nH]c(C3CCCN3Cc3ccco3)n2)cc1 (centres undefined) | 33 | 3
CCC(C)c1ccc(OC2OC(COC(C)=O)C(OC(C)=O)C(OC(C)=O)C2NC(C)=O)cc1 (centres undefined) | 8 | -2
SMILES | mHTT-CaM PPI inh | Pf apPOL inh
O=C1CCC[C@@H]2C[C@@]3(C[C@@H]4CCN1[C@H]24)Nc1cc(Cl)ccc1NC3=NC1CCCCC1 | 30 | -2
COc1ccccc1NC(Nc1ccccc1OC)=C(/C=C(\Cl)[N+](=O)[O-])[N+](=O)[O-] | 73* | 7
CC1CCCC2(C1)C(C#N)=C(SCC(=O)Nc1ccc(Br)cc1)NC(=O)C2C#N (centres undefined) | 73* | -2
COC(=O)c1ccc(CSc2nnc(NC(=O)c3cc(C)cs3)s2)o1 | -9 | -1
CCCN1C(=O)CCc2cc(C(=O)NCc3ccc(F)cc3)ccc21 | -3 | -3
CCOC(=O)c1csc(NC(=O)Cc2csc3nc(-c4ccc(C)cc4)cn23)n1 | 8 | -2
Cc1cc(S(=O)(=O)N2CCN(S(=O)(=O)c3ccc(Cl)c(C)c3)CC2)ccc1Cl | -2 | -4
O=C(Nc1nncs1)C1CC(=O)N(CCc2c[nH]c3ccc(Cl)cc23)C1 (centres undefined) | 7 | -2
N=C1S/C(=C\c2ccc(-c3ccccc3C(=O)O)o2)C(=O)N1c1nccs1 | 74* | -5
NS(=O)(=O)c1ccc(CCNc2ncnc3[nH]ncc23)cc1 | -8 | -4
CN(CC(=O)N1CCOCC1)S(=O)(=O)c1ccc2[nH]c3c(c2c1)CCCC3 | 12 | -6
CC(C)n1cc2cc(C(=O)N3CCN(Cc4ccc5c(c4)OCO5)CC3)sc2c1 | 65* | -10
COc1cccc(C2Oc3ccccc3C3CC(c4cccs4)=NN32)c1O (centres undefined) | 51* | 8
CC(Nc1c2ccccc2nc2ccccc12)C(=O)NC(CC(N)=O)C(=O)O (centres undefined) | 1 | 2
COc1ccc(C)cc1NC(=O)C1CCCN(c2cnn(C)c(=O)c2)C1 (centres undefined) | 53* | -8
